Assay outcomes from PubChem BioAssay.
Only some compounds are listed: those with a hit (about 3.1% of all), similar ones and a draw of the others.
BoNT-F LC inh: BoNT F light chain protease inhibition; inhibition, % at 10 µM; Multiplex microsphere protease cleavage assay, flow cytometry; AID 588497; 360,000 compounds, 0.22% hits; in the data active = inhibition above about 35%, passing the limit was not always enough; inconclusive = no clear call, values can overlap the other calls; also: plate controls were buffer without enzyme for full effect and enzyme alone for no effect
BoNT A protease: inhibitors of Botulinum neurotoxin A light chain protease; multiplex microsphere protease substrate cleavage, flow cytometry; 360,000 compounds, 0.17% hits; inhibition, % at 10 µM; also: plate controls were buffer without enzyme for full effect and enzyme alone for no effect
SSB-PriA inh: K. pneumoniae PriA-SSBct interaction inhibition | inhibition, % at 33 µM | AlphaScreen SSBct-PriA binding, biotinylated peptide | 430,000 compounds, 0.6% hits | AID 1272365; in the data active = inhibition mostly above about 37%, no sharp cut-off; inactive = mostly below about 20%;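 also: plate controls were negative control peptide for no effect and reference peptide for full effect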
Bead autofluor: compound fluorescence in toxin protease inhibitor counterscreen; fluorescence intensity (concentration not given with the values); 360,000 compounds, 3.1% hits; compound autofluorescence counterscreen, microsphere flow cytometry; active compounds read high; in the data active = fluorescence intensity above about 16000; inconclusive = no clear call, values can overlap the other calls
Anthrax LF inh2: inhibitors of Bacillus anthracis lethal factor protease | multiplex microsphere protease cleavage assay, LF | inhibition, % at 10 µM | 360,000 compounds, 0.12% hits; also: plate controls were buffer without enzyme for full effect and enzyme alone for no effect
* = called active by the depositor; ? = inconclusive; · = not tested or not shown; ! = not confirmed by another sample. Rule as the data show it, unless noted: active = inhibition above about 30%; inconclusive = no clear call, values can overlap the other calls; inactive = below that.

SMILES | BoNT-F LC inh | BoNT A protease | SSB-PriA inh | Bead autofluor | Anthrax LF inh2
O=C(COc1ccccc1)Nc1nnc(S(=O)(=O)N2CCCC2)s1 | 2.6 | 1.9 | 6.0 | 4799 | 3.7
CCN(CC)CCNC(=O)c1c(C)oc2cc(Br)c(OC)cc12 | 7.2 | 3.6 | -9.8 | 21610* | -4.5
CC(SCc1ccccc1)C(=O)N/N=C/c1ccc2c(c1)OCO2 (configuration not stated) | -30.3 | -1.3 | · | 4865 | -6.4
Cc1cc(C)n(-c2nnc(NC(C)(C)C)nn2)n1 | -0.6 | 1.1 | -19.2 | 2650 | -1.6
COc1ccc(/C=C2/SC(=O)N(CC(=O)NCCC(C)C)C2=O)cc1OC | 0.8 | -0.9 | 2.7 | 4196 | 1.5
O=[N+]([O-])c1ccc(Sc2c(-c3ccccc3)nc3sccn23)cc1 | · | · | 1.0 | · | ·
Cc1ccc(OCC(O)Cn2c(=N)n(CCN3CCCCC3)c3ccccc32)cc1 (configuration not stated) | -6.0 | -0.7 | 7.0 | 24505* | -4.1
CC(C)(C)n1nnnc1CN(Cc1ccco1)Cc1cc2cc3c(cc2[nH]c1=O)OCO3 | -9.5 | 0.0 | -3.4 | 2202 | -1.1
O=C(COC(=O)CNC(=O)C1CCCCC1)Nc1ccc(Cl)cn1 | -5.2 | -5.2 | -4.2 | 21353* | -0.2
Cc1ccc(CCNC(=O)CCSCc2ccc(Cl)cc2)cc1 | -6.6 | -0.4 | -5.4 | 2213 | -3.2
O=C(NCc1ccnc(N2CCOCC2)n1)Nc1ccc(F)c(Cl)c1 | · | · | -26.0 | · | ·
COc1ccc(C2N(C(=O)CN3CCOCC3)CCN2S(=O)(=O)c2ccccc2)cc1 (configuration not stated) | -3.7 | ? | -14.5 | 22919* | -3.8
c1ccc(CCc2nn3c(Cn4nnc5ccccc54)nnc3s2)cc1 | -22.7 | -0.8 | -2.1 | 4342 | -0.6
COc1ccc(C(=O)N(Cc2ccccc2)Cc2cc3cc4c(cc3[nH]c2=O)OCCO4)cc1 | -4.9 | -5.7 | -9.3 | 22249* | 0.9
CCOC(=O)c1c(C)c(C(=O)NCc2ccccc2OC)c(C)n1C | -6.4 | -4.7 | -0.2 | 22066* | 1.2
CCOc1cc(S(=O)(=O)NCc2ccc(OC)cc2)c(OCC)cc1-n1cnnn1 | -0.4 | ? | -9.7 | 23322* | -4.5
COc1ccc(CCNC(=O)c2ccc(Cl)c(S(=O)(=O)N(C)c3ccccc3)c2)cc1 | -1.9 | -0.7 | 3.8 | 9294 | 0.1
COc1ccccc1N1CCN(C(=O)c2cc(-c3ccc(Cl)cc3)on2)CC1 | -4.6 | -2.9 | -24.5 | 24151* | -2.7
O=C(CN1NC2=CCCCCC2=CC1=O)Nc1nc(-c2ccccn2)cs1 | · | · | 56.1 | · | ·
Cc1ccc(-c2csc3nc(C)n(N)c(=O)c23)o1 | 0.1 | ? | -17.0 | 22183* | -0.9
CC(C)(C)C1CCC(=NNc2ccc(S(N)(=O)=O)cc2[N+](=O)[O-])CC1 (configuration not stated) | -7.4 | -0.4 | 44.6* | 2155 | -1.9
CC(=NNc1c([N+](=O)[O-])c(C)nn1C)c1ccc(F)cc1F | · | · | -15.2 | · | ·
Cn1cccc1C(=O)OCC(=O)c1cc2ccccc2o1 | -3.3 | ? | 15.1 | 20874* | -5.2
COc1ccc(-c2ccc(SCC(=O)N3CCOCC3)nn2)cc1 | 6.1 | 1.3 | -7.0 | 22594* | -2.9
N#CCCN1CCN(C(=S)c2ccc(-c3ccc(Cl)cc3)o2)CC1 | 0.5 | ? | 9.0 | 20131* | 10.9
SMILES | BoNT-F LC inh | BoNT A protease | SSB-PriA inh | Bead autofluor | Anthrax LF inh2
CCOc1ccccc1NC(=O)C(=O)NCCSc1ncc(-c2ccccc2)[nH]1 | · | · | 15.0 | · | ·
Cc1ccc(-n2c(Cc3cccs3)nnc2SCC(N)=O)cc1 | -0.1 | ? | -2.8 | 16452* | -0.6
COc1cccc(OC)c1C(=O)NC(=S)N1C[C@H]2C[C@@H](C1)c1cccc(=O)n1C2 | · | · | -2.6 | · | ·
COc1cc(OC)c(C2=NOC(C(=O)N3CCCc4ccccc43)C2)cc1Cl (configuration not stated) | 0.2 | -1.7 | -1.2 | 23619* | -7.1
Cc1ccc(C)n1-n1c(C)nc2scc(-c3ccccc3)c2c1=O | -1.7 | -1.6 | 19.3 | 21049* | -3.1
O=C(NCc1ccco1)c1cc(-c2ccc(Cl)cc2)on1 | 1.2 | 0.8 | -25.2 | 22771* | -1.3
Cc1cc(C)c2nc(N(CCCN(C)C)C(=O)c3ccc4c(c3)CCCC4)sc2c1 | · | · | 43.0* | · | ·
Brc1ccccc1OCCCn1cnc2ccccc21 | 3.4 | 1.3 | -13.7 | 19986* | -1.3
CCOC(=O)c1c(CN2CCOCC2)n(C)c2cc(Br)c(O)c(CN(C)C)c12 | -2.6 | ? | 9.1 | 21896*! | -0.9
COc1ccc(NC(=O)C2(c3ccc(NC(=O)c4ccc(OC(C)=O)cc4)cc3)CCCC2)cc1 | 0.7 | 1.0 | -11.7 | 20395* | 0.5
c1cc(-c2nnc3sc(-c4ccc5c(c4)OCCCO5)nn23)ccn1 | · | · | -9.0 | · | ·
CCc1ccc(N2C(=O)Cc3c2nc(N)c(C#N)c3N)cc1 | 5.2 | ? | 3.7 | 21928* | -0.2
COc1ccc(-n2c(=O)c3ccccc3n(CC(=O)NC3CCCC3)c2=O)c(OC)c1 | 2.7 | 4.0 | -7.8 | 21567* | -0.9
CN(C)c1ccc(NC(=O)CN2C(=O)c3ccccc3C2=O)cc1 | 39.1* | -2.8 | -6.3 | 4403 | 5.1
Nc1cc(N2CCCCC2)c([N+](=O)[O-])cc1Cl | -4.2 | 0.8 | 13.2 | 10319 | -0.2
COc1ccc([C@H](C)NC(=O)c2ccsc2)cc1 | · | · | 1.0 | · | ·
Cc1ccccc1OCC(O)Cn1c(=N)n(Cc2ccccc2)c2ccccc21 (configuration not stated) | -3.9 | 0.1 | 7.5 | 4759 | -3.4
CCN(CC)S(=O)(=O)c1ccc(NC(=O)c2ccc(N(C)S(C)(=O)=O)cc2)cc1 | -44.3 | -0.5 | 4.8 | 4787 | -11.7
Cc1ccc(Cc2nnc3n(-c4ccccc4)nc(C(=O)c4ccccc4)n3c2=O)cc1 | -5.4 | -2.7 | 2.4 | 21560* | -1.2
CSc1ncccc1C(=O)NC[C@H](O)c1cccc2ccccc12 | · | · | -15.0 | · | ·
C=CC(C)Sc1nc2c(c(=O)n(C)c(=O)n2C)n1Cc1ccccc1Cl (configuration not stated) | -9.4 | -0.5 | -3.2 | 5514 | -9.3
O=C(NCC1CCN(Cc2ccco2)CC1)c1cnc2ccccc2n1 | · | · | -9.0 | · | ·
Cc1cc(=O)oc(C)c1C(=O)NCC1COc2ccccc2O1 (configuration not stated) | 5.5 | 6.0 | -11.5 | 20933* | -6.3
O=C(Cn1cc([N+](=O)[O-])ccc1=O)NCc1ccc(Cl)cc1Cl | 2.8 | 1.2 | -10.7 | 5264 | 1.7
CN(C)CCCN(C(=O)c1ccco1)c1nc2c(F)cccc2s1 | -12.6 | -1.0 | -4.4 | 6793 | -2.4
SMILES | BoNT-F LC inh | BoNT A protease | SSB-PriA inh | Bead autofluor | Anthrax LF inh2
CC(=O)c1ccc(NC(=O)CSc2ncc(-c3cccc(Cl)c3)o2)cc1 | · | · | -9.0 | · | ·
COc1ccccc1N1CCN(C(=O)CS(=O)(=O)c2cccs2)CC1 | · | · | -9.0 | · | ·
O=C(CSCc1ccccn1)Nc1ccccc1 | -20.6 | -1.0 | -0.1 | 2399 | -1.3
Cc1ccc(-c2nnc(SCC(=O)NC3CCCCC3)o2)cc1C | · | · | -14.0 | · | ·
CSc1nc2sc3c(c2c(=O)n1C1CCCCC1)CCN(C)C3 | -20.7 | 0.0 | 4.8 | 5818 | 0.0
COc1cc(Br)c(S(=O)(=O)Nc2c(C)n(C)n(-c3ccccc3)c2=O)cc1OC | -3.5 | -1.3 | -2.7 | 21059* | 2.2
COc1ccc(S(=O)(=O)N2CCC(C(=O)NCc3cccc(OC)c3)CC2)cc1 | 17.9 | -0.1 | -7.7 | 4495 | -3.2
COc1ccc(C(=O)NCC(=O)Nc2ccc(F)cc2)cc1OC | -1.6 | ? | -2.8 | 16515* | -0.3
CC(NC(=O)C1CCCN(C(=O)N(C)C)C1)c1ccccc1 (configuration not stated) | -1.5 | 0.2 | -17.9 | 20508* | -2.2
COc1ccc(CCn2c(O)c(C=NN3CCOCC3)c(=O)[nH]c2=O)cc1OC | · | · | -0.8 | · | ·
O=C(Nc1ccc(Cl)cc1C(=O)NCC1CCCO1)c1ccc(Cl)cc1Cl (configuration not stated) | -6.3 | -0.4 | -11.4 | 2486 | 0.7
CN(C)c1ccc(/C=N/N2C(=S)SC(C)(C)C2N(O)C(=O)Nc2ccc([N+](=O)[O-])cc2)cc1 (configuration not stated) | -8.5 | 0.0 | · | 4778 | -0.7
C=CCSc1nc2sc3c(c2c(=O)n1-c1ccc(C)cc1)CCN(C)C3 | -5.0 | 35.8* | 5.6 | 4217 | 1.4
